About 1,100 (52%) of roughly 2,100 compounds were called active. About 29% were inconclusive and are not listed. So high a share suggests a set chosen from earlier hits. The list shows a part of the results. Values without a mark were called inactive. The call rests on the fitted dose curve; in most records, active means well fitted inhibition curve with a large enough effect; inconclusive means small, poorly fitted or top-dose-only effect; inactive means no such curve, though single readings can be large or run the other way.
On the % scale 0 is the no-effect control and ±100 the full control effect; potency means the concentration at half of the fitted maximal effect.

The target in this test is DNA dC->dU-editing enzyme APOBEC-3F (Homo sapiens) (UniProt Q8IUX4). The experiment in a line: qHTS for inhibitors of Vif-A3F interactions: Cherry picks counterscreen. Further: nearly all actives have a fitted effect of over 65% in size. The conditions noted are these: HeLa A3F-eYFP/Vif cells, eYFP fluorescence, 24 h; series mostly up to 46.1 µM; activity, negative = inhibitor: at the top concentration. A digest of the protocol: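 HeLa cells stably expressing A3F-eYFP and Vif, cultured overnight, then treated 24 h at 37 degrees C with compounds at several concentrations; yellow fluorescence (488 nm Ex/500-530 nm Em) imaged on Acumen; MG132 positive control.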
Sequence of DNA dC->dU-editing enzyme APOBEC-3F (Homo sapiens) (Q8IUX4 whole entry, looked up): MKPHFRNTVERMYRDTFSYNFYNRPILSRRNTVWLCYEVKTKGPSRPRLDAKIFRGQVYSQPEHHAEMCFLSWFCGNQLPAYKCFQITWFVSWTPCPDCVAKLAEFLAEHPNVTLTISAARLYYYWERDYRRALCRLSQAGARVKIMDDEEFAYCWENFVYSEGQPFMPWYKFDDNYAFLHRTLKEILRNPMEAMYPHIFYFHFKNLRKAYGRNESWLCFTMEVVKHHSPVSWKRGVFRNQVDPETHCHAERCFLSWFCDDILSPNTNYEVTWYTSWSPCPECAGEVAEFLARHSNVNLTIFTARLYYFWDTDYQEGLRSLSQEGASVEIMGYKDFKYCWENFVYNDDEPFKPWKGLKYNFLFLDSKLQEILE
Consider `Cc1ccc(CNC(=O)c2cccc3c2C(=O)c2ccc(N4CCC(C)CC4)cc2S3(=O)=O)cc1`, for which the Potency was 14.6 µM (active).

Take `CN[C@H]1CCc2cc(OC)c(OC)c(OC)c2-c2ccc(N(C)CC(OC)OC)c(=O)cc21`: the Potency was 2.8 µM (active).

For the compound `Oc1ccc(/C=N\Nc2nncc(-c3ccccc3)n2)cc1`, the Potency is 19.8 µM (active).

Turning to `CC(=O)Nc1ccc(NC(=O)C/C(C)=N/NC(N)=S)cc1`, the “activity, negative = inhibitor” value was 16%.

Consider `CCOc1ncccc1C(=O)NCc1ccc(OC)cc1`, for which the Potency was 8.86 µM (active).

In the case of `S=C(NCCSCc1ccc(Cl)cc1)Nc1ccccc1`, the “activity, negative = inhibitor” value is -10.3%.

Take `O=C(O)c1ccccc1/C=N/Nc1ccc(S(=O)(=O)N2CCOCC2)cc1[N+](=O)[O-]`: the “activity, negative = inhibitor” value is -5.64% [at 36.9 µM].

Turning to `CCSc1ncc(Cl)c(C(=O)N2CCN(c3ccccc3OC)CC2)n1`, the Potency is 2.06 µM (active).

Consider `COc1ccc(NC(=O)c2sc3nc4c(cc3c2N)CN(Cc2ccccc2)CC4)c(OC)c1`, for which the Potency was 18.4 µM (active).

As for `COc1cc(C(=O)Nc2ccc3c(c2)ncn3C)cc(OC)c1OC`, the Potency is 5.59 µM (active).

Turning to `COc1ccc(NC(=O)C2Cc3c(-c4cccc(C(C)=O)c4)ccnc3O2)cc1` (stereo not drawn), the Potency was 3.53 µM (active).

For the compound `N#CC1=C(N)C(C#N)(C#N)[C@H](c2ccoc2)[C@H]2CN(Cc3ccccc3)CC=C12`, the Potency was 4.98 µM (active).

On to `COc1cc(C(=O)OCC(=O)Nc2ccc(N3CCOCC3)cc2)ccc1OCC(C)C`, for which the “activity, negative = inhibitor” value is 12% [at 36.9 µM].

Consider `O=c1[nH]c2ccccc2n2c(C(F)(F)F)nnc12`, for which the Potency was 16.4 µM (active).

Turning to `CC(C)n1cc(/C=C/c2cc[n+](C)cc2)c2ccccc21`, the Potency was 0.0559 µM (active).

Turning to `C=CCN=c1scc(-c2ccc(F)cc2)n1/N=C/c1ccccn1`, the “activity, negative = inhibitor” value is -0.0772%.

On to `CCN1C/C(=C\c2cccc([N+](=O)[O-])c2)C(=O)/C(=C/c2cccc([N+](=O)[O-])c2)C1`, for which the Potency is 2.5 µM (active).

As for `CCc1ccc2nc(SCC(=O)Nc3ccccc3N3CCOCC3)c(C#N)cc2c1`, the Potency is 2.59 µM (active).

For the compound `C=CCN1C(=O)/C(=C2/Sc3ccc(OC)cc3N2CC)SC1=S`, the Potency is 13 µM (active).

In the case of `OCC[n+]1ccc(/C=C/c2c[nH]c3ccccc23)cc1`, the Potency was 5.8 µM (active).

In the case of `Nc1cccc(CCc2nc3cc4ccccc4cc3[nH]2)c1`, the Potency was 4.44 µM (active).

On to `O=C(NCCN1C(=O)S/C(=C\c2ccc(OC(F)F)cc2)C1=O)c1cnccn1`, for which the Potency is 7.04 µM (active).

As for `CCn1c(O)c(/C=N/NC(=O)c2ccncc2)c(=O)n(CC)c1=S`, the “activity, negative = inhibitor” value is 0.342%.

Turning to `Fc1ccc(COc2ccc3ccccc3c2CNc2nn[nH]n2)cc1`, the Potency was 19.8 µM (active).

With `Cc1cc(N(C)C)c(C)cc1/C=C/c1ccnc2ccccc12`, the Potency was 8.2 µM (active).

Consider `O=C(NCc1ccc2c(c1)OCO2)c1cc([N+](=O)[O-])ccc1N1CCOCC1`, for which the Potency is 4.98 µM (active).

For `C/C(=N/N=C(\C)c1ccccc1O)c1ccccc1O`, the Potency is 18.4 µM (active).

As to `Cc1cc(/C=C/c2ccnc3ccccc23)ccc1N`, the Potency is 16.4 µM (active).

Regarding `O=S(=O)([N-]c1nc2ccccc2nc1-[n+]1ccc(-c2ccncc2)cc1)c1ccccc1`, the Potency is 18.4 µM (active).

Consider `NN=C1c2ccccc2C(=O)C1C(=O)C(c1ccccc1)c1ccccc1` (stereo not drawn), for which the Potency was 12.5 µM (active).

Take `COc1cc(C(=O)NCC(=O)N2CCN(S(=O)(=O)c3cc(C)ccc3C)CC2)cc(OC)c1OC`: the Potency was 3.96 µM (active).

`CN(C)c1ccc(/C=N/NC(=O)c2ccccc2Cl)cc1`: the Potency was 3.53 µM (active).

As for `Cc1nc2cc(NC(=O)CSc3nc4c(C)cccc4cc3C#N)ccc2s1`, the Potency is 13 µM (active).

For `Cc1sc2nc(CSc3nnnn3-c3ccc(Cl)cc3)[nH]c(=O)c2c1C`, the “activity, negative = inhibitor” value is -21.8%.

`COc1cc(C(=O)N/N=C(\C)c2ccccn2)cc(OC)c1OC`: the Potency is 0.559 µM (active).

As to `O=Nc1ccc(O)c2ncccc12`, the “activity, negative = inhibitor” value is -23.5% [at 36.9 µM].

As to `CCOC(=O)c1cnc(-n2nc(C)cc2C)nc1NNc1cc(C)nc(-c2ccccc2)n1`, the “activity, negative = inhibitor” value is 2.69%.

Regarding `N#CC(C(=O)NCc1ccccc1)c1nc2ccccc2nc1N1CCCC1` (stereo not drawn), the Potency is 3.66 µM (active).

In the case of `CN(C)C=Nc1c(Br)cc(Br)c2nonc12`, the Potency was 9.2 µM (active).

Turning to `CC(=O)Nc1ccc(C2=CC(=O)C[C@H](c3ccc(Cl)cc3)C2)cc1`, the Potency is 20.6 µM (active).

For `COc1ccc(/C=C2\Oc3cc(OC(=O)N4CCOCC4)ccc3C2=O)c(OC)c1`, the “activity, negative = inhibitor” value is -8.95%.

For the compound `CN(C)c1ccc(/C=C/c2ccnc3ccc(Br)cc23)cc1`, the Potency was 4.61 µM (active).

In the case of `CCN(CC)c1ccc(/C=C/c2cccc[n+]2C)c(OC)c1`, the Potency is 15.8 µM (active).

In the case of `Nc1c(C(=O)N/N=C/c2ccccc2Cl)oc2nc(-c3ccccc3)cc(-c3ccco3)c12`, the Potency was 10.3 µM (active).

As to `CN(C)c1ccc(/C=C/c2ccncc2)cc1`, the Potency was 9.2 µM (active).

For the compound `CC(=O)c1sc2nc(-c3cccs3)cc(C(F)(F)F)c2c1N`, the Potency is 16.4 µM (active).

Turning to `COc1ccccc1-c1cc(-c2ccccc2)nc(SC(C(N)=O)c2ccccc2)c1C#N` (stereo not drawn), the Potency was 17.7 µM (active).

Regarding `COc1cc(C(=O)NCCOc2cc(C)cc(C)c2)cc(OC)c1OC`, the Potency is 2.8 µM (active).

As for `Cc1ccc(C)c(Nc2nn3c(=O)c4ccc(C(=O)NCc5cccs5)cc4nc3s2)c1`, the Potency is 20.6 µM (active).

Consider `COc1ccccc1Nc1nnc(SCC2CCCCO2)s1` (stereo not drawn), for which the Potency is 14 µM (active).

Consider `Cc1ccc2nc(/C(C#N)=C/c3ccc(-c4ccccc4C(=O)O)o3)[nH]c2c1`, for which the Potency is 4.61 µM (active).

For `COc1ccccc1-c1cc(C(=O)NN)[nH]n1`, the “activity, negative = inhibitor” value is -2.26% [at 36.9 µM].

In the case of `COc1ccc(NC(=O)c2sc3nc(-c4ccc(OC)cc4)cc(C(F)(F)F)c3c2N)cc1`, the Potency is 7.31 µM (active).

Turning to `CCOC(=O)C1C(=O)C=C(/C=C/c2ccc(N(C)C)cc2)CC1c1ccccc1` (stereo not drawn), the Potency was 16.4 µM (active).

Turning to `CCN(CC)c1ccc(/C=C/c2cc(-c3ccccc3)c3ccccc3n2)cc1`, the Potency is 7.04 µM (active).

For `Cc1ccc(C(=O)NCCn2c(N)c(C#N)c3nc4ccccc4nc32)cc1`, the Potency was 18.4 µM (active).

For `Cc1ccc(-c2cc(NC=O)c3ncc(-c4cnn(C)c4)n3c2)cc1`, the Potency is 5.59 µM (active).

Take `O=C(CSc1ccccc1)Nc1nc2ccccc2[nH]1`: the Potency was 8.86 µM (active).

Consider `CCC1CCCCN1CCCNC(=O)c1ccc2c(c1)N(Cc1ccccc1F)C(=O)c1ccccc1S2(=O)=O` (stereo not drawn), for which the Potency is 4.11 µM (active).

Regarding `O=C1COc2ccc(C(=O)CSc3nc4ccccc4c(=O)n3-c3ccc(Cl)c(Cl)c3)cc2N1`, the Potency is 23.1 µM (active).

As for `COc1ccc2nc3ccccc3nc2c1NC(=O)c1ccc(Cl)cc1`, the Potency was 23.1 µM (active).

Turning to `CC(C)(C)c1ccc(Oc2ccc(NC(=O)c3ccccc3C(=O)O)cn2)cc1`, the “activity, negative = inhibitor” value is 2.22% [at 36.9 µM].

For the compound `COCCOC(=O)c1[nH]c2c(c1C)C(=O)CC(c1ccccc1)C2` (stereo not drawn), the Potency is 1.77 µM (active).

Consider `CCOC(=O)N1CCC(Nc2nc3ccccc3nc2NS(=O)(=O)c2ccc(Cl)cc2)CC1`, for which the Potency was 23.1 µM (active).

As for `CCCCN1C(=O)/C(=C2/Sc3ccccc3N2C)S/C1=N\c1ncn[nH]1`, the Potency was 20.6 µM (active).

With `O=c1[nH]cnc2n[nH]nc12`, the Potency was 10.3 µM (active).

Take `C=CCOC(=O)C1=C(C)Nc2nnnn2C1c1cccs1` (stereo not drawn): the “activity, negative = inhibitor” value was -25.7% [at 36.9 µM].

As to `CN(C)c1ccc2ccc3cccc4ccc1c2c34`, the Potency was 13 µM (active).

For the compound `CN(C)c1ccc2nc3c(=O)[nH]c(=O)nc-3n(CC(O)C(O)C(O)CO)c2c1` (stereo not drawn), the Potency was 6.51 µM (active).

Turning to `C/C(=N/NC(N)=S)c1ccc(Br)s1`, the “activity, negative = inhibitor” value is 6.46%.

Turning to `CN(C)C(=O)c1cccc(-c2cnc3c(NC=O)cc(-c4ccccc4F)cn23)c1`, the “activity, negative = inhibitor” value was 1.13% [at 36.9 µM].

Regarding `COc1cc(OC)c(/C=C2\SC(=O)N(CC(=O)Nc3ccccc3F)C2=O)c(OC)c1`, the Potency was 12.5 µM (active).

Turning to `Cc1cc(C)c[n+](-c2nc3ccccc3nc2[N-]S(=O)(=O)c2ccc(Br)s2)c1`, the Potency is 9.2 µM (active).

As to `COc1ccc(C(C)(O)c2nc(-c3ccccc3OC)cs2)cc1` (stereo not drawn), the Potency is 12.5 µM (active).

`CCCCCCc1cc2cc(-c3nnc(-c4ccccc4O)o3)c(=O)oc2cc1O`: the “activity, negative = inhibitor” value is 33.9%.

Take `O=C1/C(=C\c2ccc(O)cc2)SC(=S)N1Cc1ccccc1`: the “activity, negative = inhibitor” value is 27.8%.

Take `Cc1cc(/C=C2\SC(=S)N(C)C2=O)c(C)n1-c1ccccc1O`: the Potency is 18.4 µM (active).

With `COc1ccc(-n2nnnc2-c2ccccc2)cc1`, the Potency was 2.5 µM (active).

Regarding `Cc1ccc(NC(=S)Nc2ccccn2)c(C)c1`, the “activity, negative = inhibitor” value is 1.93%.

As for `O=c1[nH]c(-c2cccnc2)nc2sc(-c3ccccc3)cc12`, the Potency was 4.44 µM (active).

Consider `COc1ccc(C(=O)c2sc3nc4c(c(C(F)(F)F)c3c2N)CN(C(C)=O)CC4)cc1OC`, for which the Potency was 23.1 µM (active).

For the compound `O=C(O)c1cccc(-c2ccc(/C=N/Nc3ccc([N+](=O)[O-])cc3)o2)c1`, the Potency is 18.4 µM (active).

In the case of `COc1cccc(C(=O)Nc2ncc3c(n2)CC(c2ccc(OC)cc2OC)CC3=O)c1` (stereo not drawn), the Potency was 11.2 µM (active).

As for `COc1cc(/C=C(\C#N)c2nc3ccc(C)cc3[nH]2)ccc1OC(C)C`, the Potency is 20.6 µM (active).

With `CCCOc1cc(N(CC)CC)ccc1/C=C(/C#N)c1nc2ccc(C)cc2[nH]1`, the “activity, negative = inhibitor” value is 4.05%.

For the compound `CCCN1CCc2c(sc(NC(=O)c3ccc(S(=O)(=O)N(C)c4ccccc4)cc3)c2C(N)=O)C1`, the Potency was 23.1 µM (active).

Turning to `CS(=O)(=O)Nc1ccc(C2=NN(S(C)(=O)=O)C(c3ccc4nccnc4c3)C2)cc1` (stereo not drawn), the “activity, negative = inhibitor” value is 5.25%.

As to `COCCCN(C(C)=O)c1nc(-c2ccc(OC)cc2)cs1`, the Potency was 17.7 µM (active).

Values taken from PubChem BioAssay AID651815 (National Center for Advancing Translational Sciences (NCATS), 2012).
